Bioassay records as filed in PubChem.
SNCA expr inhib – inhibitors of alpha-synuclein (SNCA) gene expression; HEK-293 SNCA-luciferase knock-in, luminescence, 24 h; Potency, µM (top dose mostly 57.2 µM), actives largely listed as inhibitors; 140,000 tested, 0.17% active; note: nearly all actives have a fitted effect of over 45% in size
IP6K1 inhibitor – blocks human inositol hexakisphosphate kinase 1. 140,000 tested, 0.81% active. Q92551. activity change, % (series mostly up to about 58 µM). IP6K1 kinase, ADP-Glo luminescence, 2 h; hits give low values; in the data active = activity change below about -25%
Target sequence (Q92551 whole entry, looked up): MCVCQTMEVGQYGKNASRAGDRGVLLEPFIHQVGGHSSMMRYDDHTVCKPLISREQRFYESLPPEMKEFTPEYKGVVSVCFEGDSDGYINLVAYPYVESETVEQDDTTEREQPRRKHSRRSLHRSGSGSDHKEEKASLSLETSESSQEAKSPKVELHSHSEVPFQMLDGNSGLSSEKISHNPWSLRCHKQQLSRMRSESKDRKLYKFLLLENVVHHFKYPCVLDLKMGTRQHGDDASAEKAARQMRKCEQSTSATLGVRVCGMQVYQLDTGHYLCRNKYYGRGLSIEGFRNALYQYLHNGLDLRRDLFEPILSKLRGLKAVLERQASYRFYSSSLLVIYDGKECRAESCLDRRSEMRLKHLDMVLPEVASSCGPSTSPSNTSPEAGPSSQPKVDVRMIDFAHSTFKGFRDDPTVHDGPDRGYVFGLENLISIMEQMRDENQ
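ADP-Glo luminescence measures ADP made by human IP6K1 during a 2 h RT reaction with ATP/IP6 (mix at 1.3 mM/130 uM); top library doses 57.5 and 19.1 uM final.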
SNCA viab count – counter-screen for SNCA expression inhibitors: cell viability; HEK-293-SNCA-luc viability, GF-AFC fluorescence, 24 h; 150,000 tested, 0.12% active; Potency, µM (highest dose often 57.1 µM), actives largely listed as cytotoxic; AID 1671193; note: nearly all actives have a fitted effect of over 30% in size
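Cytotoxicity counterscreen: after 24 h compound treatment of genome-edited SNCA-luciferase HEK-293 cells, live-cell protease substrate GF-AFC read by fluorescence after 30 min; activity scaled between DMSO (0%) and medium-only (-100%), curves Hill-fitted.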
KDM5B inh – inhibitors of human KDM5B histone demethylase | Q9UGL1 | KDM5B demethylase, FDH-coupled NADH fluorescence (FDH is formaldehyde dehydrogenase) | Potency, µM (top dose mostly 57.7 µM), usual class: inhibitors | 220,000 tested, 2.6% active | AID 1347165; note: nearly all actives have a fitted effect of over 70% in size
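KDM5BΔAP (200 nM final) in 50 mM HEPES pH 7.5, 0.01% Tween-20 was preincubated 10 min at RT with compound over a concentration range. Substrate mix (H3K4me3 12.5 µM, α-KG 25 µM, Fe²⁺, ascorbate, NAD⁺, FDH) was added, and NADH fluorescence change over 30 min gave dose-response curves.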
Large screens that a line does not name were inactive. Only some compounds are listed: those with a hit (about 3% of all), similar ones and a draw of the others. Unless noted, calls come from the whole dose curve; as a rule, active = well fitted curve in the direction sought with a large enough effect; inconclusive = small, poorly fitted or top-dose-only effect, or another doubt; inactive = no such curve, though single readings can be large; an effect the other way counts as inactive or inconclusive.

O=C(NC1CCN(Cc2ccc(-c3ccsc3)cc2)C1)c1ccccc1 (stereo unspecified)	SNCA viab count inconclusive (no result: KDM5B inh)
Cc1ccc(Nc2ccnc(N3CCC(C(=O)NCC(F)(F)F)CC3)n2)cc1	none (no result: KDM5B inh)
COc1ccc(-c2cccc(C(=O)N3CCC(NC(=O)Nc4ccc(Cl)cc4)CC3)c2)nn1	none (no result: SNCA expr inhib, SNCA viab count, KDM5B inh)
CCCc1noc(-c2cccn3c(CNC(=O)Cc4c[nH]c5ccccc45)nnc23)n1	KDM5B inh 20µM
CC(C)NC(=O)C1CCCN(c2nccc(Nc3ccccc3F)n2)C1 (stereo unspecified)	SNCA expr inhib inconclusive (no result: KDM5B inh)
O=C(C1CC=CC1)N1CCC[C@H](n2c(=O)n(Cc3cccc(F)c3)c3cccnc32)C1	none (no result: KDM5B inh)
CCn1cnnc1CC1CCN(C(=O)c2cc(-c3ccc(C)c(C)c3)nc3ccccc23)CC1	KDM5B inh 28.2µM
Cn1ncc(N2CCC(CNC(=O)c3cn4cccnc4n3)C2)cc1=O (stereo unspecified)	KDM5B inh 28µM
CC(C)c1noc(-c2cccn3c(CNC(=O)Cc4ccc(F)cc4)nnc23)n1	KDM5B inh 14.1µM
Cc1nnc2ccc(N3CCC(NC(=O)c4ccc(Cl)cc4)C3)nn12 (stereo unspecified)	none (no result: SNCA expr inhib, SNCA viab count, KDM5B inh)
O=C(NC1CCN(c2nccc(Nc3ccccc3F)n2)CC1)c1cccc(Cl)c1	none (no result: KDM5B inh)
O=C(N1CCC(Cc2nc(C3CC3)n[nH]2)CC1)C1(c2ccccc2)CC1	KDM5B inh 18µM
Cc1ccccc1C(=O)N1CCC(N2CCCCCC2=O)CC1	KDM5B inh 20µM
OCCN1CCN(c2ccc(-c3nc(-c4cccc(C(F)(F)F)c4)no3)cn2)CC1	KDM5B inh 28µM
CCN1CCN(CC(=O)NCc2ccc3[nH]c(-c4ccc(F)cc4)c(C)c3c2)CC1	KDM5B inh 32µM
Cc1ccc(CN2CCn3c(nn(-c4ccc([N+](=O)[O-])cc4)c3=O)C2)cc1	KDM5B inh inconclusive
COc1ccc(C(=O)N[C@@H]2CN(c3ncccn3)C[C@H]2CN(C)C)c(OC)c1	KDM5B inh 25.1µM
O=C1[C@@H]2C[C@@H](CN2Cc2ccccc2)Oc2ccccc2N1Cc1ccccc1	KDM5B inh inconclusive
O=C(NC1CCN(c2nccc(Nc3ccccc3Cl)n2)CC1)C1CC1	none (no result: KDM5B inh)
COc1ccccc1-c1cccc(CN2CCC(NC(=O)N(C)C)CC2)c1	none (no result: KDM5B inh)
Cn1ncc2c(C(=O)NCc3cccc(Cl)c3)cc(-c3ccc(Cl)cc3Cl)nc21	none (no result: KDM5B inh)
CCc1ccc(S(=O)(=O)N2CCC(n3cnnc3-c3ccccc3)CC2)cc1	none (no result: KDM5B inh)
Fc1cccc(CN2CCCC3(CCN(c4cnccn4)C3)C2)c1F (stereo unspecified)	KDM5B inh 28.2µM
Cc1ccc2c(c1)[C@@H]1[C@H](CO2)CN(CCC#N)C(=O)CCN1[S+](=O)([O-])c1ccccc1	none (no result: SNCA expr inhib, SNCA viab count, KDM5B inh)
O=C(NCCNC(=O)c1cccnc1)c1ccc(-c2cccc(C(F)(F)F)c2)cc1	none (no result: SNCA expr inhib, SNCA viab count, KDM5B inh)
CCNC(=O)c1cccnc1OC1CCN(C(=O)CC)C1 (stereo unspecified)	none
CN(C)C(=O)C1CCCCN1Cc1ccc(-c2cccs2)cc1 (stereo unspecified)	none (no result: KDM5B inh)
Cc1ccccc1C(=O)N1CCN(C(=O)c2cccc(-c3ccccn3)c2)CC1	none (no result: KDM5B inh)
CNC(=O)C1CCN(c2nc3ccccc3nc2C(F)(F)F)CC1	none
O=C(NCc1ccc(F)c(F)c1)c1cn2cc(-c3ccc(C(F)(F)F)cc3)sc2n1	none (no result: KDM5B inh)
CCOc1ccc(-c2nc(C3CC(=O)N(c4ccc(F)c(Cl)c4)C3)no2)cc1OCC (stereo unspecified)	KDM5B inh 32µM
Cc1ccnc(N2CCC(O)(c3ccc(F)cc3)CC2)n1	KDM5B inh 28µM
Cc1ccc(CC(=O)N2CCc3cn(C)c4cccc(c34)C2)cc1	KDM5B inh 28µM
CC1=C[C@@H](CNC(=O)C2CCCCC2)[C@H](C(C)C)C[C@H]1CC(=O)N1CCN(c2ccccn2)CC1	SNCA expr inhib inconclusive, SNCA viab count 28µM, KDM5B inh 35µM
CN(C)C[C@@H]1CN(c2ncccn2)C[C@H]1NC(=O)c1cccc2[nH]ccc12	none
Cc1ccc(C#N)c(N2CCCC(c3nccn3CC3CCC3)C2)n1 (stereo unspecified)	SNCA expr inhib inconclusive, KDM5B inh 32µM
COCc1ccc2c(c1)c(OC(C)(C)C(=O)N1CC(O)C1)nn2CCC(C)C	KDM5B inh 35.5µM
O=C(Nc1ccc(Cl)cc1)NC1CCN(c2nccc(Nc3ccccc3F)n2)CC1	none (no result: KDM5B inh)
